Results published in PubChem BioAssay (EPA / NIEHS).
The source made the active and inactive calls. The calls were made as follows: active = hit-call score of the fitted dose curve at least 0.9, where 1 is the maximum; inactive = score below 0.9.

Key:
[1] = APR_HepG2_NuclearSize_72hr: Apredica 72-hour HepG2 Assay for Nuclear Size (AID 2282925); conditions: high-content imaging, actives raise or lower the signal
Summary of the method: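 Read-out: nuclear diameter from Hoechst 33342 images (ArrayScan, 20x, six fields/well), via cell-cycle image analysis. HepG2 were dosed 0.39–200 uM for 72 hr in 0.5% DMSO. Bidirectional fit relative to DMSO.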

[2] = ATG_CRE_CIS: Attagene CIS-FACTORIAL HepG2 Assay for human cAMP Responsive Element (CRE) binding protein 3 (AID 2282926); conditions: HepG2 CRE cis-reporter, Attagene multiplexed mRNA; actives raise or lower the signal
Summary of the method: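 Assay format: transient reporter transfection of HepG2, 24 h treatment, total RNA isolation with DNase I step. Reporter abundance read by fluorescence after PCR and capillary separation; DMSO-normalised gain or loss fitting.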

[3] = molecular target: CCAAT/enhancer-binding protein beta (Homo sapiens) (UniProt P17676); assay: ATG_C_EBP_CIS: Attagene CIS-FACTORIAL HepG2 Assay for human CCAAT/Enhancer Binding Protein (C/EBP) beta (AID 2282927); conditions: HepG2 Attagene cis-factorial transcription factor reporter; actives raise or lower the signal
Summary of the method: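 HepG2, transient MRTU transfection, 24 h treatment. RT-PCR plus CE fluorescence; DMSO negative control, bidirectional fit.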

[4] = ATG_CMV_CIS: Attagene CIS-FACTORIAL HepG2 Assay for human CMV (Internal Marker) (AID 2282928); conditions: HepG2 CMV promoter reporter, transcription factor profiling; actives raise or lower the signal;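 also: endpoint acts as a background internal control marker rather than a target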
Summary of the method: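 Fluorescence intensity of RT-PCR-derived reporter fragments, resolved by capillary electrophoresis, gives the signal. HepG2 liver cells bearing transfected cis-element reporters were treated 24 h; activity in either direction was fit relative to DMSO-treated controls.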

[5] = ATG_DR4_LXR_CIS: Attagene CIS-FACTORIAL HepG2 Assay for human Liver X Receptor (LXR), DR4 submotif (AID 2282929); conditions: HepG2 Attagene DR4 cis-reporter, mRNA transcription; actives raise or lower the signal
Summary of the method: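 HepG2 cells transiently transfected with cis-promoter-driven multiplexed reporter units (DR4 element) were dosed for 24 h. Reporter mRNA was quantified by RT-PCR, fluorescent primer extension, HpaI digestion and capillary electrophoresis; bidirectional fitting versus DMSO baseline.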

[6] = ATG_AP_1_CIS: Attagene CIS-FACTORIAL HepG2 Assay for human Activator Protein 1 (AP-1) (AID 2282931); conditions: HepG2 Attagene cis-factorial AP-1 reporter mRNA; actives raise or lower the signal
Summary of the method: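 HepG2 cells transiently transfected with cis-element-driven multiplex reporter units; 24 h compound exposure. Reporter mRNA quantified by RT-PCR, FAM-labelled fragments resolved by capillary electrophoresis; bidirectional fit versus DMSO baseline.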

[7] = ATG_AP_2_CIS: Attagene CIS-FACTORIAL HepG2 Assay for human Activator Protein 2 (AP-2) (AID 2282932); conditions: HepG2 AP-2 cis-reporter, Attagene transcription factor profiling; actives raise or lower the signal
Summary of the method: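 Liver-derived HepG2 line, cis-reporter system measuring endogenous factors; 24 h dosing; reporter mRNA detected by fluorescent RT-PCR and capillary electrophoresis.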

[8] = ATG_BRE_CIS: Attagene CIS-FACTORIAL HepG2 Assay for human Bone Morphogenetic Protein (BMP) Response Element (BRE) (AID 2282933); conditions: HepG2 BMP response element reporter, Attagene transcription factor profiling; actives raise or lower the signal
Summary of the method: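 HepG2 cells transiently transfected with CIS reporter units (endogenous TF activity, BMP response element), dosed 24 h. Reporter mRNA quantified by RT-PCR, fluorescent labelling and capillary electrophoresis; bidirectional fit vs DMSO baseline.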

[9] = molecular target: Retinoic acid receptor alpha (Homo sapiens) (UniProt P10276); assay: ATG_DR5_RAR_CIS: Attagene CIS-FACTORIAL HepG2 Assay for human Retinoic Acid Receptor Alpha (RARE), DR5 submotif (AID 2282934); conditions: HepG2 Attagene cis-factorial RARE DR5 reporter, mRNA; actives raise or lower the signal;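 as to AC50: reporter responds to endogenous RAR alpha beta and gamma in HepG2 not RARA alone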
Summary of the method: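 After 24 h of chemical exposure, transiently transfected HepG2 cells were lysed for total RNA; the DR5-regulated reporter transcript was quantified via RT-PCR and capillary electrophoresis, with activity fitted bidirectionally against DMSO.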

[10] = molecular target: Transcription factor E2F1 (Homo sapiens) (UniProt Q01094); assay: ATG_E2F_CIS: Attagene CIS-FACTORIAL HepG2 Assay for human E2F Transcription Factor 1 (AID 2282935); conditions: HepG2 Attagene cis-reporter, E2F reporter RNA transcripts; actives raise or lower the signal
Summary of the method: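 Liver-derived HepG2 cells expressing transfected promoter-driven reporter units received test chemical for 24 hours. Signal gains or losses were fitted bidirectionally against DMSO.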

[11] = ATG_E_Box_CIS: Attagene CIS-FACTORIAL HepG2 Assay for human Enhancer Box (E-box) (AID 2282936); conditions: HepG2 E-box cis-reporter transcription, actives raise or lower the signal
Summary of the method: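 In this cell-based setup, HepG2 cells bearing transfected promoter-driven reporter units were exposed to chemicals for 24 h; reporter transcripts were amplified, 6-FAM-labelled, cut with HpaI and sized by capillary electrophoresis.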

[12] = ATG_M_61_CIS: Attagene CIS-FACTORIAL HepG2 Assay for M61 Transcription Factor (Internal Marker) (AID 2282937); conditions: HepG2 Attagene CIS-FACTORIAL M61 internal marker reporter; actives raise or lower the signal
Summary of the method: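 HepG2 cells transiently transfected with cis-element-driven multiple reporter transcription units, dosed for 24 h. Reporter mRNA measured by RT-PCR, 6-FAM primer-extension labelling, HpaI digestion and capillary electrophoresis; bidirectional fit versus DMSO baseline.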

[13] = ATG_EGR_CIS: Attagene CIS-FACTORIAL HepG2 Assay for human Early Growth Response 1 (EGR1) (AID 2282938); conditions: HepG2 Attagene CIS-FACTORIAL EGR reporter mRNA; actives raise or lower the signal
Summary of the method: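 HepG2 cells transiently transfected with cis-promoter-driven multiplexed reporter transcription units; reporter mRNA measured 24 h after compound dosing by RT-PCR, 6-FAM primer extension, HpaI digestion and capillary electrophoresis. Bidirectional fit versus DMSO baseline.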

[14] = ATG_M_19_CIS: Attagene CIS-FACTORIAL HepG2 Assay for M19 Transcription Factor (Internal Marker) (AID 2282939); conditions: HepG2 Attagene CIS-FACTORIAL M19 internal marker reporter; actives raise or lower the signal
Summary of the method: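 HepG2 cells transiently transfected with cis-regulated multiplexed reporter units, dosed 24 h. Reporter mRNA quantified by RT-PCR and capillary electrophoresis; internal background marker fitted bidirectionally versus DMSO.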

[15] = ATG_ERE_CIS: Attagene CIS-FACTORIAL HepG2 Assay for Estrogen Response Element (ERE) (AID 2282940); conditions: HepG2 ERE cis-reporter, Attagene RNA transcript; actives raise or lower the signal
Summary of the method: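 HepG2 cells transiently transfected with multiplexed cis-element reporter units, measuring endogenous transcription factor activity; ERE reporter mRNA quantified after 24 h exposure by RT-PCR, fluorescent labelling, HpaI digestion and capillary electrophoresis. Bidirectional change versus DMSO.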

[16] = ATG_Ets_CIS: Attagene CIS-FACTORIAL HepG2 Assay for human Erythroblast Transformation Specific (ETS) (AID 2282941); conditions: HepG2 ETS cis-reporter transcription, actives raise or lower the signal
Summary of the method: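 Multiplexed reporter transcript profiling: HepG2, 24 h treatment, total RNA to cDNA, PCR, 6-FAM labelling, HpaI cut, capillary electrophoresis. Gain- or loss-of-signal fitted against DMSO.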

[17] = molecular target: Hepatocyte nuclear factor 3-beta (Homo sapiens) (UniProt Q9Y261); assay: ATG_FoxA2_CIS: Attagene CIS-FACTORIAL HepG2 Assay for human Forkhead box A2 (FOXA2) (AID 2282942); conditions: HepG2 cis-reporter transcription factor activity, 24 h; actives raise or lower the signal
Summary of the method: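 HepG2 cells transiently transfected with multiple cis-regulated reporter transcription units, dosed for 24 h. Reporter mRNA measured by RT-PCR, 6-FAM labelling, HpaI digestion and capillary electrophoresis; bidirectional fitting against DMSO baseline.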

[18] = ATG_FoxO_CIS: Attagene CIS-FACTORIAL HepG2 Assay for human Forkhead box O (FoxO) (AID 2282943); conditions: HepG2 Attagene cis-reporter, FoxO element, mRNA; actives raise or lower the signal
Summary of the method: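 Transfected HepG2 reporter cells exposed to test chemical for 24 h; reporter RNA measured by reverse transcription, PCR and fluorescent capillary electrophoresis; curves fitted for increases and decreases against DMSO.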

[19] = ATG_GATA_CIS: Attagene CIS-FACTORIAL HepG2 Assay for human GATA Binding Protein (AID 2282944); conditions: HepG2 GATA cis-element reporter, Attagene multiplex mRNA; actives raise or lower the signal
Summary of the method: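 HepG2 cells transiently transfected with multiplexed cis-element reporter units measure endogenous GATA activity; after 24 h compound exposure, reporter mRNA quantified by RT-PCR and capillary electrophoresis. Changes fitted in both directions vs DMSO.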

[20] = molecular target: Aryl hydrocarbon receptor (Homo sapiens) (UniProt P35869); assay: ATG_Ahr_CIS: Attagene CIS-FACTORIAL HepG2 Assay for human Aryl Hydrocarbon Receptor (Ahr) (AID 2282930); conditions: HepG2 AhR cis-factorial reporter transcription; actives raise or lower the signal
Summary of the method: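 Endogenous factor activity is tracked through cis-promoter reporter units transfected into HepG2 cells. Transcript levels at 24 h are read by fluorescent RT-PCR and capillary electrophoresis, with activity in either direction scored relative to DMSO.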

Measured: AC50

Aryl hydrocarbon receptor (Homo sapiens), sequence (P35869 whole entry, looked up): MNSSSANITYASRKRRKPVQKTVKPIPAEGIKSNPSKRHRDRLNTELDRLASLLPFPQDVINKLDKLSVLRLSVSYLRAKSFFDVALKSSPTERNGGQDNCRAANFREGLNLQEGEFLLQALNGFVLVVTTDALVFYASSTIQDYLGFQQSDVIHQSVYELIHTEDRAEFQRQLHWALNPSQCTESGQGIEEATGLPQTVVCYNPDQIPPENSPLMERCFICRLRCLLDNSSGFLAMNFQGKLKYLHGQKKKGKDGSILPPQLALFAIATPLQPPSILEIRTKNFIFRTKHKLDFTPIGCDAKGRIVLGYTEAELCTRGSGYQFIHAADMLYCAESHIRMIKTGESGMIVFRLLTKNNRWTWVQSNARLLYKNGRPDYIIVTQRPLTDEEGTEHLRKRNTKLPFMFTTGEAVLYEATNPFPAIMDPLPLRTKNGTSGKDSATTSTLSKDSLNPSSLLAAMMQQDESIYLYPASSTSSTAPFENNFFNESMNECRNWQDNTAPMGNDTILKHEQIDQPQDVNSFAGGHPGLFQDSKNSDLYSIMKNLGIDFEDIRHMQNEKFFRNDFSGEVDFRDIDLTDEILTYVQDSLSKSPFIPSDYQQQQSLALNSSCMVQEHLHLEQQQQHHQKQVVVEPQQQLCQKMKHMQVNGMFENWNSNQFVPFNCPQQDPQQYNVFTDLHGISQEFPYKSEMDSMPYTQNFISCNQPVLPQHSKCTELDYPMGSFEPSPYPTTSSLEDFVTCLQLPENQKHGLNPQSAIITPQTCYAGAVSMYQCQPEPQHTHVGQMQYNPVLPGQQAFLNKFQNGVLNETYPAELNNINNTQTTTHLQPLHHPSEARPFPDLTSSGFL
Hepatocyte nuclear factor 3-beta (Homo sapiens), sequence (Q9Y261 whole entry, looked up): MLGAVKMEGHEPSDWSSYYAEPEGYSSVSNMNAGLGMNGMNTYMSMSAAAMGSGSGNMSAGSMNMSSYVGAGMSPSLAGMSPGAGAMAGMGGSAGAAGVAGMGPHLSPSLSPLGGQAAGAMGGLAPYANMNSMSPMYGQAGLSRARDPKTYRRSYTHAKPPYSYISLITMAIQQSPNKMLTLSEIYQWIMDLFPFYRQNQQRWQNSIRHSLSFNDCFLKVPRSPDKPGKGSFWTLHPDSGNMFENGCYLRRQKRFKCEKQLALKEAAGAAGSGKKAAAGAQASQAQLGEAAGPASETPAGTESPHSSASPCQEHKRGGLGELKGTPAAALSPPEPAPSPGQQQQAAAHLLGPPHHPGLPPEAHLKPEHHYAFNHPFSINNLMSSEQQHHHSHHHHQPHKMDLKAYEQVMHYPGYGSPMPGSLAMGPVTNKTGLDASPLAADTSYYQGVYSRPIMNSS
Retinoic acid receptor alpha (Homo sapiens), sequence (P10276 whole entry, looked up): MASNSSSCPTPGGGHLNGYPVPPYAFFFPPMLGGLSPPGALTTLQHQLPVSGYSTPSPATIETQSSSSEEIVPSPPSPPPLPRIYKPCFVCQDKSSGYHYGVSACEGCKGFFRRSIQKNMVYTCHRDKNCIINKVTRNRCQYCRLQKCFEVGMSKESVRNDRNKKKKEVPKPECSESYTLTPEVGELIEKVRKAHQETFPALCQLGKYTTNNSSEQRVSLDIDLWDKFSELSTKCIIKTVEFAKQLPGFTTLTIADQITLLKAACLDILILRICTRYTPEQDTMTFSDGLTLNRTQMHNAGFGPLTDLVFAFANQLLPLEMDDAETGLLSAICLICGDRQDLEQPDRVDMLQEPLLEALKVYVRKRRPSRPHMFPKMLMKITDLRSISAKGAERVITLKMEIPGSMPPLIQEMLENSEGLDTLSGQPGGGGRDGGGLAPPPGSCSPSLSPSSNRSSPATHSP
Transcription factor E2F1 (Homo sapiens), sequence (Q01094 whole entry, looked up): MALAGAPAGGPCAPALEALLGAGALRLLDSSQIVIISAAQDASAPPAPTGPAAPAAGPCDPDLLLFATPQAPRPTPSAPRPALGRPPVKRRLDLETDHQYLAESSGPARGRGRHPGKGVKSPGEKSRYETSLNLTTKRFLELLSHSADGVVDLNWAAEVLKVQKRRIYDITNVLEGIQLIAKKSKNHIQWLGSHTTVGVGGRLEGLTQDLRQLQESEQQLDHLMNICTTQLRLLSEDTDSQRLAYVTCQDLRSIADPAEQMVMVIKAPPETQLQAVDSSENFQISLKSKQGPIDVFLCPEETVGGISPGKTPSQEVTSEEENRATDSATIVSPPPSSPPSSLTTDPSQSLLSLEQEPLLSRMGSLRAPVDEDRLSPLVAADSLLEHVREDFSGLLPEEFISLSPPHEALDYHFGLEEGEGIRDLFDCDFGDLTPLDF
CCAAT/enhancer-binding protein beta (Homo sapiens), sequence (P17676 whole entry, looked up): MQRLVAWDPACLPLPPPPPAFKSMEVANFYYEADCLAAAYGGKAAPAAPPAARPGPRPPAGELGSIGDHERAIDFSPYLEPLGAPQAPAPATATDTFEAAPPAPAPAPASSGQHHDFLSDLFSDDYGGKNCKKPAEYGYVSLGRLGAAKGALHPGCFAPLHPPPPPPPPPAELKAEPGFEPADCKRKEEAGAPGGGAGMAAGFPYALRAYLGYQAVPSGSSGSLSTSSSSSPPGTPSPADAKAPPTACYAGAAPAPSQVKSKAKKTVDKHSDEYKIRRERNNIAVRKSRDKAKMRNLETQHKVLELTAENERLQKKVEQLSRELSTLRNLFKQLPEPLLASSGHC

CC(=O)CC(C)(C)O
not listed: [20]
inactive: all other assays above

c1ccc2c(c1)Cc1ccccc1-2
active: [15] 100 µM
not listed: [12]
inactive: all other assays above

CCCCCCCCCCCCN1CCCC1=O
not listed: [12]
inactive: all other assays above

Cc1cc(CCN2CCN(c3nsc4ccccc34)CC2)cc2c1NC(=O)CC2(C)C
active: [3] 7.43 µM | [5] 2.82 µM | [6] 3.21 µM | [9] 3.74 µM | [13] 4.06 µM
not listed: [12]
inactive: all other assays above

CCCOc1sc(C(=O)N2CCC(c3cc(CN)ccc3F)CC2)c(C)c1Br
active: [1] 97.5 µM | [6] 3.7 µM | [15] 2.72 µM
not listed: [12]
inactive: all other assays above

O=C(OCCOCCOC(=O)c1ccccc1)c1ccccc1
active: [20] 71.3 µM
not listed: [12]
inactive: all other assays above

N#C[C@@H]1CC(F)(F)CN1C(=O)CNC1CC2CCC(C1)N2c1ncccn1 (stereo partly drawn)
not listed: [12]
inactive: all other assays above
